HTT aggregate: qHTS Multiplex Assay to Identify Dual Action Probes in a Cell Model of Huntington: Aggregate Formation (GFP). PC12 HttQ103-GFP aggregates, Acumen cytometry, 40 h. Potency, µM (top dose mostly 46.1 µM), for the others: top-dose activity change, negative = inhibition, most hits filed as inhibitors. actives 1.1% (n = 220,000); further: potency means the concentration at half of the fitted maximal effect; on the % scale 0 is the no-effect control and ±100 the full control effect; nearly all actives have a fitted effect of over 60% in size
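Ecdysone-promoter PC12 model expressing HTT exon 1 Q103 fused to GFP, induced by tebufenozide at 100 nM final. Compounds titrated; aggregates sized 1–25 µm scored on a 488 nm laser cytometer.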
HTT cytoprotect: qHTS Multiplex Assay to Identify Dual Action Probes in a Cell Model of Huntington: Cytoprotection (ATP) | PC12 HTT-Q103 induced, cytoprotection, ATP luminescence, 40 h | Potency, µM (doses to about 56.4 µM), for the others: cytoprotection (ATP increase), most hits filed as activators | actives 0.14% (n = 230,000) | AID 1471, 2008; further: potency means the concentration at half of the fitted maximal effect; % of control where 0% means no effect; nearly all actives have a fitted effect of over 45% in size
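Rat PC12, Q103 Htt exon1-GFP fusion, ecdysone promoter; tebufenozide inducer 100 nM final; compound titration; qHTS, 1500 cells/well; ATPlite luminescent read.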
HPGD block: qHTS Assay for Inhibitors of HPGD (15-Hydroxyprostaglandin Dehydrogenase); 15-hydroxyprostaglandin dehydrogenase [NAD(+)] (Homo sapiens), P15428; Potency, µM, without a hit: at the highest dose activity change, negative = inhibition, usual class: inhibitors; actives 4.3% (n = 150,000); purified HPGD, NADH fluorescence kinetic, PGE2 substrate; active means well fitted inhibition curve with a large enough effect, not every such curve was filed as active; inconclusive means small, poorly fitted or top-dose-only effect, or another doubt; inactive means no such curve, though single readings can be large or run the other way; further: potency means the concentration at half of the fitted maximal effect; on the % scale 0 is the no-effect control and ±100 the full control effect
Target sequence (P15428 whole entry, looked up): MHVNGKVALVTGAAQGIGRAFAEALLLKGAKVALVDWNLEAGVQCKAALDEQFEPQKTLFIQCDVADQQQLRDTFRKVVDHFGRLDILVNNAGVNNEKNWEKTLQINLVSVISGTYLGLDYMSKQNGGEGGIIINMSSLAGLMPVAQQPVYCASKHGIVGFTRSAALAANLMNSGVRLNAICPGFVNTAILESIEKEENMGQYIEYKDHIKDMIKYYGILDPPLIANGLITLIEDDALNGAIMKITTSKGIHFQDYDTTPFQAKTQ
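20 nM HPGD preincubated 15 min at room temperature with compound in 50 mM Tris-HCl pH 8, 0.01% Tween 20. Started with 1 mM NAD+ and 30 uM prostaglandin E2; NADH fluorescence (360/450 nm) read 5 times over 30-s intervals, last minus first.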
ALDH1A1 block: qHTS Assay for Inhibitors of Aldehyde Dehydrogenase 1 (ALDH1A1). Potency, µM (series often up to 75.3 µM), for the others: at the top dose activity, negative = inhibition, hits mostly inhibitors. Aldehyde dehydrogenase 1A1 (Homo sapiens), P00352. Purified ALDH1A1, NADH fluorescence, propionaldehyde substrate. AID 1030, 2008. actives 7.3% (n = 220,000); active means well fitted inhibition curve with a large enough effect, not every such curve was filed as active; inconclusive means small, poorly fitted or top-dose-only effect, or another doubt; inactive means no such curve, though single readings can be large or run the other way;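 further: potency means the concentration at half of the fitted maximal effect; plate controls were no enzyme wells and a reference inhibitor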
KDM4E inh: qHTS Assay for Inhibitors of Human Jumonji Domain Containing 2E (JMJD2E); Lysine-specific demethylase 4E (Homo sapiens), B2RXH2; JMJD2E catalytic domain, FDH-coupled NADH fluorescence (FDH is formaldehyde dehydrogenase); Potency, µM (titrated, usually from 57.1 µM), for the others: at the top dose activity change, negative = inhibition, most hits filed as inhibitors; actives 1.6% (n = 230,000); active means well fitted inhibition curve with a large enough effect, not every such curve was filed as active; inconclusive means small, poorly fitted or top-dose-only effect, or another doubt; inactive means no such curve, though single readings can be large or run the other way;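 further: potency means the concentration at half of the fitted maximal effect; 0% = wells with enzyme and -100% = buffer wells without enzyme; nearly all actives have a fitted effect of over 50% in size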
Target sequence (B2RXH2 1-337 limits assumed): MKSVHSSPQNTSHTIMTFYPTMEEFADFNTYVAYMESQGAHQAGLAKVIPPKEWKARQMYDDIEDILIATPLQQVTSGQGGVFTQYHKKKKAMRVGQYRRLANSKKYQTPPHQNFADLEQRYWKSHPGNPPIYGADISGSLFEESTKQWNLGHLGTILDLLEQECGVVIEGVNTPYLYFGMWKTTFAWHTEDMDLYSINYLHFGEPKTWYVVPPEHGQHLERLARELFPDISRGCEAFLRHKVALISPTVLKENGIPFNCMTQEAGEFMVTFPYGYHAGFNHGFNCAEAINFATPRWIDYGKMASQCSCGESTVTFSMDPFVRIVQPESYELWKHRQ
CBFb-RUNX1 inh: qHTS Assay for Compounds Blocking the Interaction Between CBF-beta and RUNX1 for the Treatment of Acute Myeloid Leukemia. AlphaScreen CBFb-His/RUNX1-biotin binding, biochemical. Potency, µM (series often up to 59.8 µM), inactives show top-dose activity, negative = inhibition, most hits filed as inhibitors. Runt-related transcription factor 1 (Homo sapiens) + Core-binding factor subunit beta …. 230,000 tested, under 10 active. AID 1477, 2009; further: % of control where 0% means no effect
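AlphaScreen proximity signal reports loss of binding between His-tagged CBF-beta and biotin-labelled RUNX1, each at 30 nM. Proteins are pre-associated for 20 minutes, compounds added for 15 minutes, then beads for 90 minutes, all at ambient temperature.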
Starred values were filed as active, the others as inactive; u = inconclusive; x = no result given; ! = not active in a repeat; [ ] = dose if it differs, or a comment. Hits are enriched below; roughly 9.8% of the tested compounds scored in any of these assays. Unless noted, the call rests on the fitted dose curve; in most records, active means well fitted curve in the direction sought with a large enough effect; inconclusive means small, poorly fitted or top-dose-only effect, or another doubt; inactive means no such curve, though single readings can be large; an effect the other way counts as inactive or inconclusive.

SMILES	HTT aggregate	HTT cytoprotect	HPGD block	ALDH1A1 block	KDM4E inh	CBFb-RUNX1 inh
O=C(NNC(=S)Nc1ccc(Cl)cc1Cl)c1ccncc1	11.0%	15.4%[10 µM]	u	3.16µM*	-4.6%	0.3%
CCN(CC(=O)NCc1cccs1)c1ccc(S(=O)(=O)N2CCCC2)cn1	10.4%	-53.9%	x	2.51µM*	3.5%	-5.9%
CC(C)NC(=O)[C@@H]1C[C@H]1[C@@H](NC(=O)OCc1ccccc1)c1ccccc1	x	6.3%	-9.4%	0.6%	10.5%	-4.8%
CCOc1ccc(Br)cc1S(=O)(=O)Nc1nc(CN2CCOCC2)nc2sc(C)c(C)c12	-1.7%	-31.6%	-5.1%	12.6µM*	2.2%	3.1%
Cc1sc(NC(=S)NC(=O)CCc2ccccc2)c(C(N)=O)c1C	u	-68.9%[10 µM]	-14.6%	u	-3.7%	-11.1%
CCC(C)/C(C)=N/NC(=O)c1cn(-c2ccccc2)nc1-c1ccccc1 (stereo unspecified)	7.0%	1.8%[10 µM]	0.3%	6.31µM*	0.2%	-2.2%
COc1cccc(CC(Cc2nc3ccccc3[nH]2)c2nc3ccccc3[nH]2)c1 (stereo unspecified)	u	-77.3%	x	u	1.6%	-13.8%
Cc1ccc(OC(C)C(=O)N(Cc2cccs2)C2CCS(=O)(=O)C2)cc1C (stereo unspecified)	0.8%[9.22 µM]	26.2%[10 µM]	x	x	-0.7%	4.7%
COc1cc(/C=C2\Oc3cc(O)ccc3C2=O)ccc1O	-17.1%[9.22 µM]	-15.3%[10 µM]	x	x	u	9.5%
Cc1nn(Cc2cccc(C(=O)N3CCCC(C)C3)c2)c(C)c1[N+](=O)[O-] (stereo unspecified)	-13.2%	4.1%[10 µM]	14.1µM*	u	6.3%	-1.2%
COc1ccc(CNCc2c(C(=O)N(C)C)nc3ccc(Cl)cn23)c(OC)c1	2.5%[9.22 µM]	25.4%[10 µM]	x	u	-8.7%	10.4%
CCN(CC)C(=O)C1CCC(CNS(=O)(=O)c2cccc3cccnc23)CC1 (stereo unspecified)	-22.5%	-2.9%	7.94µM*	u	-6.6%	8.4%
CC1(C)CCC2=C(O1)c1ccccc1C(=O)C2=O	x	-360.2%	-14.8%	u	3.55µM*!	u
O/C(=C\c1ccc2ccccc2n1)c1ccc(O)cc1O	-11.8%	-36.8%[10 µM]	x	u	-0.4%	-19.4%
Cc1nn(-c2ccc(F)cc2)c(C)c1CN1CCN(CCc2ccccc2)C(CCO)C1 (stereo unspecified)	11.8%[9.22 µM]	7.3%[10 µM]	x	8.0%	2.2%	-0.1%
Cc1cc(N2CCN(C3CCCCC3)CC2)n2nc(C)nc2n1	9.5%	1.2%	-1.7%	-0.5%	0.2%	1.4%[2.36 µM]
O=C(O)C1Nc2c(O)cccc2C2C=CCC12 (stereo unspecified)	-25.8%	30.3%[10 µM]	-29.1%	-3.4%	17.8µM*	x
CCOC(=O)C(Sc1nn(C)c(=S)s1)C(C)=O (stereo unspecified)	u	-53.4%[10 µM]	-22.8%	u	u	1.7%
CCOC(=O)Cn1nc(C)cc1NC(=O)c1cccnc1	-1.5%	-24.0%	x	7.2%	7.3%	-4.6%
c1coc(CNc2nc3nonc3nc2NCc2ccco2)c1	11.2µM*	-10.3%[10 µM]	-26.6%	-10.5%	u	-25.5%
COc1ccc(OC)c(N=c2ssnc2Cl)c1	-1.2%	-68.0%	3.16µM*	1.58µM*	12.6µM*	-15.9%
COC(=O)c1cc(C(=O)NCc2ccccc2)c(=O)[nH]c1C	12.3%	-16.7%	x	u	70.0%	9.0%
O=[N+]([O-])c1cccnc1N1CCC(c2cc(-c3ccc(Cl)cc3Cl)n[nH]2)CC1	u	-22.1%	-14.6%	-0.1%	-4.3%	u
COc1cc(/C=N/Nc2nncn2N)ccc1OCc1c(C)no[n+]1[O-]	6.0%[9.22 µM]	5.6%[10 µM]	x	-1.0%	0.501µM*	6.0%

Source: PubChem (National Center for Advancing Translational Sciences (NCATS))
